Our source for the growth inhibition values is PubChem BioAssay (NCI).

The structures appear in SMILES notation. Values joined by “and” are separate entries in the source; they are usually repeats but may differ in a detail not shown here. Equal entries are not always repeated. The panel holds about 79,000 compounds, 15% with a hit somewhere; the sample as a whole holds those more often. A number with no mark means an inactive call. Active and inactive are the calls of the source. Rule as the data show it: active = growth inhibition above about 70%; inactive = the rest.

Experiment [1] in a line: NCI Yeast Anticancer Drug Screen. Data for the rad50 strain (AID 155).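 Also: 0% = growth of vehicle-only cultures of the same strain.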 As to conditions: S. cerevisiae rad50 strain growth inhibition, stronger effect = higher value; at 50.0 µM unless noted. An outline of the steps: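 DNA repair mutant yeast, compound exposure, growth read-out; inhibition is taken relative to vehicle.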
Experiment [2] in a line: NCI Yeast Anticancer Drug Screen. Data for the mec2-1 strain (AID 157). To be noted: S. cerevisiae mec2-1 strain, stronger effect = higher value; at 50.0 µM unless noted. An outline of the steps: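 Strain: mec2-1 (DNA repair/cell cycle alteration). Compound exposure, then growth measured; inhibition expressed relative to vehicle.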
The nature of experiment [3]: NCI Yeast Anticancer Drug Screen. Data for the sgs1 mgt1 strain (AID 161).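 Also: 0% = growth of cultures given vehicle only.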 As to conditions: S. cerevisiae sgs1 mgt1 strain, stronger effect = higher value; at 50.0 µM unless noted. Summed up:
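Read-out: growth inhibition vs vehicle controls. Cells: mutant yeast strain deficient in DNA damage repair.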

Experiment [4] can be described thus: NCI Yeast Anticancer Drug Screen. Data for the cln2 rad14 strain (AID 165).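 Also: 0% = growth equal to vehicle treated cultures.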 As to conditions: S. cerevisiae cln2 rad14 strain, stronger effect = higher value; at 50.0 µM unless noted. Summed up: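 Compounds are applied to the cln2 rad14 yeast strain, and growth is then compared with that of vehicle-treated cultures to give inhibition.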
Experiment [5] is described as follows: NCI Yeast Anticancer Drug Screen. Data for the bub3 strain (AID 167). As to conditions: S. cerevisiae bub3 mutant strain, stronger effect = higher value; at 50.0 µM unless noted. An outline of the steps:
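In this screen, a yeast mutant lacking normal mitotic checkpoint function is challenged with compound. Relative growth versus vehicle gives the inhibition value.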

A short description of experiment [6]: NCI Yeast Anticancer Drug Screen. Data for the mlh1 rad18 strain (AID 175). To be noted: S. cerevisiae mlh1 rad18 strain growth inhibition, stronger effect = higher value; at 50.0 µM unless noted. An outline of the steps:
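Read-out is yeast growth inhibition, calculated against vehicle-only controls. The compound was applied to a strain engineered with DNA damage repair alterations.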

On to `CN(Cc1ccc2nc(N)nc(N)c2c1)c1ccc(C(=O)NC(CCC(=O)O)C(=O)O)cc1` (centres undefined), for which the growth inhibition in experiment [1] is 65.3%; in experiment [2] it was 88.8% (active); in experiment [3], 77.8% (active); in experiment [4] it was 4.7%; in experiment [5], -24.5%; in experiment [6], 33.3%.
Take `CC1CCC2(OC1)OC1CC3C4CC=C5CC(O)CCC5(C)C4CCC3(C)C1C2C` (centres undefined): the growth inhibition in experiment [1] is 21.8% and 13.3%; in experiment [2] it was 16.9% and -23.6%; in experiment [3], -1.5% and 3.2%; in experiment [4], -3.95% and 4%; in experiment [5], 1.35% and 14.8%; in experiment [6], 32.9% and 15.3%.
On to `COc1cc(N(Cc2ccc3nc(OC)c(OC)nc3c2)Cc2ccc3nc(OC)c(OC)nc3c2)cc(OC)c1OC`, for which the growth inhibition was -29.8% in experiment [1]; -23.6% in experiment [2]; -19.4% in experiment [3]; -6.4% in experiment [4]; -20.4% in experiment [5]; -14.6% in experiment [6].
In the case of `COc1cccc(-c2cc(=O)c3cc(C)cnc3[nH]2)c1`, the growth inhibition in experiment [1] was -17.2%; in experiment [2], 3.85%; in experiment [3], 4.05%; in experiment [4] it was -2.4%; in experiment [5], 18.8%; in experiment [6], -13.2%.
Turning to `CC(NC(C#N)CC12CC3CC(CC(C3)C1)C2)c1ccccc1` (centres undefined), the growth inhibition in experiment [1] is -11.8%; in experiment [2], -11.4%; in experiment [3], -11.6%; in experiment [4], 12.2%; in experiment [5], 6.75%; in experiment [6], -30.6%.
Regarding `O=C1CN(Cc2ccc3c(c2)OCO3)NO1`, the growth inhibition in experiment [1] is 15.3%; in experiment [2], -1.25%; in experiment [3], -17.4%; in experiment [4], -4.5%; in experiment [5], -9.35%; in experiment [6], -26.5%.
As to `O=c1c2ccccc2oc2c(Cl)cc(Cl)cc12`, the growth inhibition in experiment [1] was -0.95%; in experiment [2], -0.05%; in experiment [3], 9.35%; in experiment [4], -10.3%; in experiment [5], -6.5%; in experiment [6] it was 0.8%.
Turning to `CN(C)CCNC(=O)Cn1ccc(=O)c2ccc([N+](=O)[O-])cc21`, the growth inhibition in experiment [1] was 11.9%; in experiment [2], 6.55%; in experiment [3] it was 20.6%; in experiment [4] it was 20.8%; in experiment [5], -5.85%; in experiment [6], -39.5%.
Turning to `COc1cccc(/C=C/c2cnc3ccccc3n2)c1OC`, the growth inhibition in experiment [1] was -1.25%; in experiment [2] it was 13.8%; in experiment [3], -10.2%; in experiment [4], 10.7%; in experiment [5] it was -6.7%; in experiment [6], -52.1%.
Turning to `COc1cc2c(c(OC)c1OC)-c1ccc(OC)c(=O)cc1[C@@H](NC=O)CC2`, the growth inhibition in experiment [1] is -11%; in experiment [2], -14.5%; in experiment [3] it was -22.9%; in experiment [4], 4.15%; in experiment [5], -8.05%; in experiment [6], -29.8%.
For the compound `Cc1ncc([N+](=O)[O-])n1CC(O)Cn1cnc([N+](=O)[O-])n1` (centres undefined), the growth inhibition is -19% in experiment [1]; -6.5% in experiment [2]; -1.75% in experiment [3]; -4.2% in experiment [4]; -4.35% in experiment [5]; -31.4% in experiment [6].
For `CCOC(=O)c1c(NS(=O)(=O)c2ccc(C)cc2)sc(C)c1-c1ccccc1`, the growth inhibition is -21.4% in experiment [1]; -0.45% in experiment [2]; -6.2% in experiment [3]; 67.8% in experiment [4]; 6.85% in experiment [5]; -3.65% in experiment [6].
With `CC1CCC2C(=O)OC(=O)C2C1` (centres undefined), the growth inhibition in experiment [1] is 6.2%; in experiment [2] it was -10.2%; in experiment [3] it was 11.6%; in experiment [4], 23.6%; in experiment [5], 18.4%; in experiment [6] it was 4.7%.
Regarding `O=C(O)c1c[nH]c2cc(OCc3ccc4ccccc4c3)ccc2c1=O`, the growth inhibition in experiment [1] was 20.2%; in experiment [2], 2.55%; in experiment [3] it was -11.3%; in experiment [4] it was -2.05%; in experiment [5], -3.05%; in experiment [6], 6.55%.
For `COC(=O)C1C(O)C(C)C(O)C(C)(O)/C=C/C=C(C)C(=O)Nc2c(C)c(OC(C)=O)c3c(c2O)C(=O)C(C)=C2OCOC(=C23)C(C)=CC(C)(O)C(O)C(C)C1OC(C)=O` (centres undefined), the growth inhibition was 4.6% in experiment [1]; -19.9% in experiment [2]; 5.5% in experiment [3]; 4.05% in experiment [4]; 3.05% in experiment [5]; 18.8% in experiment [6].
As for `CC1(C)OCC[C@@H]1[Si](C)(C)C`, the growth inhibition is 17.6% in experiment [1]; 21.6% in experiment [2]; 14.2% in experiment [3]; 2.8% in experiment [4]; -3.45% in experiment [5]; -19.6% in experiment [6].
`COC(=O)CCC(NC(=S)N/N=C(\C)c1ccco1)C(=O)OC` (centres undefined): the growth inhibition in experiment [1] is -18.1%; in experiment [2] it was -20.8%; in experiment [3], 0.25%; in experiment [4] it was 26.6%; in experiment [5], -5.2%; in experiment [6], -16.3%.
In the case of `COc1ccc(C2Oc3cc(OC)c(O)cc3[C@@H]2C)cc1` (some centres undefined), the growth inhibition in experiment [1] was -7.35%; in experiment [2], 28.6%; in experiment [3] it was 2.55%; in experiment [4], 15.6%; in experiment [5], 54.8%; in experiment [6], 31%.
For the compound `CC1=CSC2=NCCCCN12`, the growth inhibition in experiment [1] was -9.5%; in experiment [2], 2.3%; in experiment [3], 13.3%; in experiment [4] it was 8.55%; in experiment [5], 18.2%; in experiment [6] it was 16.1%.
